MEKK2 mut-MEK5 – signal of MEK5 binding to mutant human MEKK2 PB1 domain; 290,000 tested, 0.35% active; AID 1530; bead flow cytometry, Alexa488-MEK5 binding to MEKK2 mutant; percent response, % at 10 µM; in the data active = percent response above about 24%, passing the limit was not always enough
UBC13 polyUb – blocks human UBC13 polyubiquitin chain formation. 330,000 tested, 0.47% active. inhibition, % at 20 µM. TR-FRET; in the data active = inhibition above about 45%, passing the limit was not always enough; inconclusive = no clear call, values can overlap the other calls
Target sequence (P61088 whole entry, looked up): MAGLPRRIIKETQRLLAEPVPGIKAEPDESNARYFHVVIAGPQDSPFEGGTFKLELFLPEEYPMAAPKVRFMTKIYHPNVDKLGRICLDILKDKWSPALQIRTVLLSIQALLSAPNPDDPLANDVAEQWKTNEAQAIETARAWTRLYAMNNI
MEKK3 PB1 HTS – modulators (inhibitors or enhancers) of MEK5 binding to human MEKK3 PB1 domain. binding response (% of control), % at 10 µM. AID 1529. bead-based flow cytometry, Alexa488-MEK5 binding to MEKK3; actives lie on both sides; 0 = blocked by unlabeled MEK5, 100 = vehicle. Q99759. 290,000 tested, 1.4% active;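 active = binding response more than 3 SD above or below the average of its plate-row segment, actives on both sides; inconclusive = wells at one plate position flagged as instrument error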;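 note: Alexa488 bead fluorescence after subtracting the streptavidin-only scavenger bead signal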
MEKK2 WT-MEK5 – raises or lowers MEK5 binding to wildtype human MEKK2 PB1 domain | binding response (% of control), % at 10 µM | Q9Y2U5 | AID 1531 | 290,000 tested, 1.1% active | bead flow cytometry, Alexa488-MEK5 binding to MEKK2 WT; actives lie on both sides; in the data active = binding response below about 67% or above about 130%; inconclusive = no clear call, values can overlap the other calls; inactive = in between
Casp3 UBC13 ctr – counter-screen for UBC13 inhibitors: human caspase-3 inhibition; Recombinant caspase-3, Caspase-Glo 3/7 luminescence, 60 min; 1,400 tested, 4% active; inhibition, % at 20 µM; shares compounds with UBC13 polyUb;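 active = mean inhibition across replicates above about 26%, limit read from the data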;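 note: plate controls were DMSO with caspase-3 for no effect and DMSO wells lacking enzyme for full effect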
Target sequence (P42574 whole entry, looked up): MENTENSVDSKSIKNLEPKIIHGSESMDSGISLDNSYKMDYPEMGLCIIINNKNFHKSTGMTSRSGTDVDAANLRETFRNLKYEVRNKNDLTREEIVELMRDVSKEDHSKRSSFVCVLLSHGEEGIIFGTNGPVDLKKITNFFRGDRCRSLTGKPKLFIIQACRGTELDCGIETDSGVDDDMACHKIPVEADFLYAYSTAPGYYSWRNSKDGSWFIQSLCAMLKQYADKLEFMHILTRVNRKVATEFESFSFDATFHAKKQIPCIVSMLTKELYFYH
UBC13 confirm – human UBC13 polyubiquitin inhibition, confirmed; shares compounds with UBC13 polyUb; UBC13 polyubiquitination, TR-FRET, biochemical; inhibition, % at 10 µM; 1,400 tested, 68% active; AID 488859; in the data active = inhibition above about 45%; inconclusive = no clear call, values can overlap the other calls
* marks the source's active call; other numbers are inactive results; ? = inconclusive; · = no result given. Sampled rows, rich in hits. Any-hit rate of the full collection: about 2.3%.

SMILES	MEKK2 mut-MEK5	UBC13 polyUb	MEKK3 PB1 HTS	MEKK2 WT-MEK5	Casp3 UBC13 ctr	UBC13 confirm
CC(=O)c1ccc(OCC(O)CN2CCN(CCN3C(=O)c4cccc5cccc(c45)C3=O)CC2)cc1 (centres undefined)	1	96*	102	105	-2	103*
Cc1cc(C)cc(NC(=O)C2CCCN2C(=O)NC2CCCCC2)c1 (centres undefined)	2	-2	96	93	·	·
C=CCOc1ccc(C2/C(=C(/O)c3ccc4c(c3)CC(C)O4)C(=O)C(=O)N2CCCN2CCOCC2)cc1 (centres undefined)	3	0	107	103	·	·
O=C(NCCOC(=O)c1c(F)cccc1Cl)c1c(F)cccc1Cl	1	·	102	102	·	·
CN1CCN(C2Cc3ccccc3Sc3ccc(Cl)cc32)CC1 (centres undefined)	·	45*	·	·	-4	26
O=[N+]([O-])c1ccc2[nH]c(O)c(N=NC(=S)NCC3CCCO3)c2c1 (centres undefined)	-4	91*	92	94	4	94*
O=C(CSc1nncs1)NCCCc1ccccc1	-3	-1	89	90	·	·
Cc1ccc2c(n1)CC(C)(C)CC2=O	6	47*	109	114	-2	10
CN1CCN(C(=O)C2CCN(c3ncnc4c3nc3n4CCCCC3)CC2)CC1	-4	86*	98	96	5	101*
Oc1ccc(C[C@@H]2CNCCN2CCCCC2CCCCC2)cc1	·	59*	·	·	-4	48*
CC(C)c1ccc(NC(=O)[C@H]2CSCN2C(=O)[C@@H]2CCC(=O)N2)cc1	-9	-2	96	100	·	·
COc1cc(N)c(Cl)cc1C(=O)N[C@H]1CCN(CCCOc2ccc(F)cc2)C[C@H]1OC	·	68*	·	·	1	59*
CCN1CCN(C(=O)c2cc(-c3ccco3)nc3ccccc23)CC1	·	52*	·	·	4	32
CCN1CCN(C(=O)CSc2cc(=O)n(CC)c3ccccc23)CC1	-2	47*	100	100	-2	?
CCn1c2ccccc2c2cc(NC(=O)CSc3nccc(=O)[nH]3)ccc21	-4	-18	102	94	·	·
CNC(=O)CSc1nnc(-c2ccccc2F)n1CCc1ccccc1	-3	13	98	96	·	·
NC(=S)Nc1nc2ccccc2[nH]c1=O	·	60*	·	·	-5	64*
C=CCc1ccc(OCCCCOc2ccc(C(=O)O)cc2)c(OC)c1	-5	-6	103	98	·	·
CCc1cccc(NC(=O)CSC2=NS(=O)(=O)c3ccccc32)c1	-1	47*	101	100	0	25
O=C(Nc1ccc([N+](=O)[O-])cc1)Nc1ccc(N2CCOCC2)c2nonc12	-4	-24	96	96	·	·
CCOC(=O)c1c(C)n(CC)c2ccc(OC(=O)c3ccc([N+](=O)[O-])cc3)cc12	-1	-5	96	98	·	·
CCSc1nc(N2CCCCC2)c2c(c1C#N)CCCC2	-1	47*	104	103	2	46*
COc1cccc(NC(=O)CCNC(=O)c2ccccc2Cl)c1	-3	-1	97	98	·	·
COc1ccc(-c2nn(-c3ccccc3)cc2CNC[C@H]2O[C@@H](n3cnc4c(N)ncnc43)[C@H](O)[C@@H]2O)cc1	·	12	·	·	·	·
COc1ccccc1NC(=O)CN1CCC(C(=O)c2ccc(F)cc2)CC1	-1	45	96	92	·	·
SMILES	MEKK2 mut-MEK5	UBC13 polyUb	MEKK3 PB1 HTS	MEKK2 WT-MEK5	Casp3 UBC13 ctr	UBC13 confirm
CCOc1cc(N2CCOCC2)c(OCC)cc1NC(=O)CN1C(=O)NC(Cc2ccccc2)C1=O (centres undefined)	-3	-2	97	96	·	·
COC(=O)c1ccc(CNC(=O)COC(=O)c2cc(Cl)ccc2O)cc1	·	52*	·	·	-5	44
CC(C)C[C@H](NC(=O)c1nc[nH]c1C(=O)N[C@@H](CCCCN)C(=O)OC(C)(C)C)C(=O)OC(C)(C)C	·	53*	·	·	0	53*
Cc1cccc(NS(=O)(=O)c2ccc(C)c(C(=O)NCc3ccccn3)c2)c1	·	1	·	·	·	·
CSc1nccc(Nc2ccccc2)c1C#N	-10	47*	105	106	-1	?
COc1ccc(C(=O)Nn2c(SCC(=O)N3CCC(C)CC3)nc3ccccc3c2=O)cc1	4	80*	106	96	85*	84*
CC(C)=CCc1c(O)cc(O)c2c(=O)c(O[C@@H]3O[C@@H](C)[C@H](O)[C@@H](O)[C@H]3O)c(-c3ccc(O)cc3)oc12	1	86*	107	104	-4	78*
CCOc1ccc(N(C(=O)c2snc(C(N)=O)c2N)C(CC)C(=O)NC2CCCC2)cc1 (centres undefined)	-3	78*	102	99	3	82*
Cc1cc(NC(=O)C(C)SCC(=O)OCc2ccc([N+](=O)[O-])cc2)no1 (centres undefined)	·	1	·	·	·	·
CCCCOc1ccc(CNn2c(C)nc3ccccc3c2=O)cc1	2	75*	112	107	0	82*
O=C(NCC1CCN(Cc2cccc(Cl)c2)CC1)C1CCCN(c2ncnc3c2nc2n3CCCCC2)C1 (centres undefined)	-4	93*	93	100	-3	107*
Cc1nn(-c2cc(N3CCCCCC3)ccc2[N+](=O)[O-])c(=O)c2ccccc12	0	-17	105	98	·	·
CCOc1ccc(NC(=O)Cn2c(=O)n(CCCC(=O)NC3CCN(Cc4ccccc4)CC3)c(=O)c3ccccc32)cc1	5	92*	101	115	-1	97*
COc1ccc(NC(=O)COC(=O)CC2CCCC2)cc1Cl	·	-6	·	·	·	·
O=C(NCC1CCN(Cc2ccc(Cl)cc2)CC1)C1CCCN(c2ncnc3c2nc2n3CCCCC2)C1 (centres undefined)	25*	78*	107	132	-1	101*
COc1cc(C(=O)Nc2nc3ccc(S(C)(=O)=O)cc3s2)cc(OC)c1C	3	47*	103	99	0	24
Cc1ccc2cccc(Oc3nnnn3-c3ccccc3)c2n1	2	-4	105	105	·	·
CC(C)CC(C(=O)NC1CCCC1)N(Cc1cccs1)C(=O)c1snc(C(N)=O)c1N (centres undefined)	-4	25	103	95	·	·
CN(C)C1CCN(C(=O)c2cccc(OC3CCN(S(=O)(=O)N(C)C)CC3)c2)C1 (centres undefined)	1	0	100	101	·	·
c1ccc2c(-c3ccc(OCCN4CCCCC4)cc3)c(-c3ccsc3)sc2c1	·	58*	·	·	-3	56*
COc1ccc(C(=O)Nn2c(SCC(=O)NCc3ccco3)nc3ccccc3c2=O)cc1	5	71*	113	121	25	74*
COc1cc(/C=C2/SC(=Nc3ccc(O)cc3)NC2=O)cc(OC)c1O	-5	48*	99	99	-3	47*
Cn1cc([N+](=O)[O-])c(C(=O)NCc2ccco2)n1	-2	6	111	102	·	·
Oc1ccccc1C(=S)N1CCN(C(=S)c2ccccc2O)CC1	7	1	108	108	·	·
CC(C)CC1NC(=O)N(Cc2cc(=O)n3ccsc3n2)C1=O (centres undefined)	-3	4	107	111	·	·

Compound activity: PubChem, several laboratories
